Among all 13,000 compounds or so, about 3,200 (25%) showed an effect of 50% or more. This is one part of the list.

One may read the % Inhibition as the change of the read-out against control, counted positive when it falls.

This test has as its system P. falciparum stage V gametocytes. Also on record: BacTiter-Glo ATP luminescence viability of purified stage V gametocytes in 384-well plates, per cent inhibition versus DMSO. As to conditions: 48 h, 5 µM; inhibitor.
Turning to `O=C(COc1ccccc1)Nn1cnc2ccccc21` [TCMDC-124536], the “% Inhibition” value is given as 15.87%. As to `Cc1cccc2[nH]c(-c3ccc(-c4cccc(NC(=O)c5cncn5C)c4)cc3)nc12` [TCMDC-137057], the “% Inhibition” value is given as -16.54%. Turning to `C=CCNC(CCCCC)c1ccc(OCCOc2ccc(C(CCCCC)NCC=C)cc2)cc1` (stereo not drawn) [TCMDC-137483], the “% Inhibition” value amounted to 106.6%. For the molecule `CCC(CN1C(=O)C(c2ccccc2)(c2ccccc2)N=C1N)c1ccccc1` (stereo not drawn) [TCMDC-136879], the “% Inhibition” value stood at 66.04%. `CC(=O)Nc1ccc(S(=O)(=O)N2CCN(c3nc(NC4CCCC4)c4ccccc4n3)CC2)cc1` [TCMDC-123869]: the “% Inhibition” value worked out at 2.309%. Regarding `O=C(Nc1ccc(C(=O)OCC2CCCCC2)cc1)N[C@@H](Cc1ccc(O)cc1)C(=O)NC1CCN(Cc2ccc(O)cc2)C1` (stereo partly drawn) [TCMDC-135357], the “% Inhibition” value turned out to be -23.12%.

With `COc1cccc(-c2cnc(-c3ccncc3)nc2C2CCN(Cc3ccc(NC(C)=O)cc3)CC2)c1` [TCMDC-124592], the “% Inhibition” value was found to be 1.604%. For the molecule `C=CCOc1ccccc1CNCC(O)c1cc(Br)cs1` (stereo not drawn) [TCMDC-140498], the “% Inhibition” value is -6.926%. With `CN(C)CCOc1cc(O)c2c(c1)OC(C)(C)C=C2c1cccs1` [TCMDC-131331], the “% Inhibition” value came out at -14.82%. Take `CN1CCC=C(C(=O)NCC(C)(C)c2nc(-c3ccc(Cl)c(O)c3)c(-c3ccncc3)[nH]2)C1` [TCMDC-140700]: the “% Inhibition” value is recorded as -7.132%. With `C#CCOc1ccc(CC(C)NCC(O)c2cccc(C(F)(F)F)c2)cc1` (stereo not drawn) [TCMDC-131480], the “% Inhibition” value is 12.31%. As to `O=C(NC1CCN(Cc2ccc(Cl)cc2)CC1)c1cn(-c2ccccc2)nc1-c1cccnc1` [TCMDC-125254], the “% Inhibition” value was -34.02%. As to `c1ccc2c(c1)CN(CC1CC1)CC1(CCN(Cc3c[nH]c4cnccc34)CC1)O2` [TCMDC-133375], the “% Inhibition” value is listed as -19.67%.

Regarding `COc1cc(/C=N/Nc2nc(Nc3ccccc3)nc(Nc3ccccc3)n2)ccc1OCc1ccccc1[N+](=O)[O-]` [TCMDC-125793], the “% Inhibition” value was found to be 59.87%. In the case of `CN(c1ccccc1)S(=O)(=O)c1cccc(NC(=O)c2ccc(-n3ccnc3)c([N+](=O)[O-])c2)c1` [TCMDC-125320] it was 19.17%; in that of `O=C(Nc1ccnc(-c2cccnc2)n1)c1cc(C(F)(F)F)cc(C(F)(F)F)c1` [TCMDC-124516], 40.18%. `CC1CCN(C(=O)[C@H](Cc2c[nH]c3ccccc23)NS(=O)(=O)c2ccc(Cl)cc2)CC1` [TCMDC-125035]: the “% Inhibition” value is 69.39%. For the molecule `COC(=O)C1=C(C)NC2=C(C(=O)CC(c3ccc(OC)c(OC)c3)C2)C1c1cccc(O)c1` (stereo not drawn) [TCMDC-125609], the “% Inhibition” value came to 17.77%.

`Nc1nc(N)c2c(ccc3nn(S(=O)(=O)N4CCCC4)cc32)n1` [TCMDC-137854]: the “% Inhibition” value is 1.328%. `S=C(NCCCCCN1CCC(c2c[nH]c3ccccc23)CC1)Nc1cccc(I)c1` [TCMDC-139203]: the “% Inhibition” value is given as 89.1%.

`CCOc1ccc(C2CCN(CCCCNC(=O)c3ccc(NC(=O)c4ccc(Cl)cc4)cc3)CC2)c(OCC)c1` [TCMDC-138260]: the “% Inhibition” value is reported as 93.19%. For `COc1ccc(Cn2c(Nc3cccc(C(F)(F)F)c3)nc3ccc(C(=O)NCCN4CCCC4)cc32)cc1Cl` [TCMDC-138531] the value was -30.77%; for `O=c1cc(-c2ccc3ccccc3c2)[nH]c2ccccc12` [TCMDC-138937], 4.967%; for `Nc1nc(N)c2c(ccc3c2ccn3Cc2ccc3c(c2)OCO3)n1` [TCMDC-137808], 102.2%. As for `CCCCCCCn1c2c(c(=N)c3c1CCC3)CCCC2` [TCMDC-125606], the “% Inhibition” value amounted to 41.76%.

In the case of `COc1ccc(Oc2ccc(-c3c(C)[nH]c(C)c(Cl)c3=O)cc2)cc1` [TCMDC-136134], the “% Inhibition” value was found to be 78.59%. As to `CCN(CC)c1ccc(-c2nc3ncc(Cl)cc3[nH]2)cc1` [TCMDC-125094], the “% Inhibition” value turned out to be 7.94%. For `CC(=O)Nc1ccc(C#Cc2ccc(-c3c(C)[nH]c(C)c(Cl)c3=O)cc2)cc1` [TCMDC-135653] the value was 34.03%; for `CS(=O)(=O)Nc1cccc(-c2cnc3[nH]cc(-c4cccc(CN)c4)c3c2)c1` [TCMDC-136219], 26.05%; for `CC(=O)N(Cc1cccc(-c2cccc(CNCCc3ccccc3)c2)c1)C1CCN(Cc2ccccc2)CC1` [TCMDC-140527], 98.23%.

In the case of `CCCCNS(=O)(=O)c1ccc(NC(=O)c2cc([N+](=O)[O-])ccc2Cl)cc1` [TCMDC-124345], the “% Inhibition” value amounted to 83.43%. With `CN(C)CCN(C)C(=O)c1cc(-c2ccncc2)c(-c2ccc(Cl)c(O)c2)o1` [TCMDC-141393], the “% Inhibition” value is on record as -25.23%.

As for `CNCc1ccc(-c2ccc3ccnc(N)c3c2)cc1` [TCMDC-136789], the “% Inhibition” value is 95.61%. For the molecule `Nc1nc(N)c2cc3ccc(OCc4ccccc4)cc3nc2n1` [TCMDC-137967], the “% Inhibition” value amounted to 109.1%. `CCc1ccccc1N=C1c2c(cccc2[N+](=O)[O-])C(=O)C1C(C)=O` (stereo not drawn) [TCMDC-125760]: the “% Inhibition” value is -10.56%.

With `CCOc1cc(Cl)c(C(C)NC(=O)c2cccc(OC)c2)cc1OCC` (stereo not drawn) [TCMDC-125450], the “% Inhibition” value was 81.4%. Regarding `COc1ccc(Cn2c(N3CCN(S(=O)(=O)c4ccc(OC)cc4)CC3)nc3c2c(=O)n(CC2CC2)c(=O)n3CC2CC2)cc1` [TCMDC-138935], the “% Inhibition” value is on record as -17.86%. In the case of `CCOCCCNc1sc(S(=O)(=O)c2ccccc2)nc1S(=O)(=O)c1ccc(C)cc1` [TCMDC-124750], the “% Inhibition” value is listed as 20.27%. In the case of `Cc1noc(C)c1-c1ccc2c(Nc3ccc(C(F)(F)F)cc3)c(C(N)=O)cnc2c1.Cl` [TCMDC-136019] it was 23.08%; in that of `COc1ccc2nccc(N3CCC(CCNCc4cc5c(cn4)OCCO5)CC3)c2n1` [TCMDC-133538], 80.45%. For `CC(CN(C)C)C(=O)Nc1cccc(-c2cccc(-c3nc4ccc(F)cc4[nH]3)c2)c1` (stereo not drawn) [TCMDC-137104], the “% Inhibition” value was -36.15%.

Regarding `COc1cc2c(cc1C(F)(F)F)N(C(=O)Nc1cc(F)c(F)c(-c3cccnc3)c1)CC2` [TCMDC-139061], the “% Inhibition” value is reported as 5.239%. For the molecule `C=CCOc1ccc(-c2c(C)[nH]c(C)c(Br)c2=O)cc1` [TCMDC-135042], the “% Inhibition” value stood at 74.1%.

Take `O=C(Nc1cccc(C(F)(F)F)c1)Nc1nc2ccc([N+](=O)[O-])cc2s1` [TCMDC-123631]: the “% Inhibition” value amounted to 27.05%. Regarding `O=c1[nH]nc(-c2ccc(N3CCCC3)c([N+](=O)[O-])c2)c2ccccc12` [TCMDC-123666], the “% Inhibition” value came to 91.56%. Regarding `N#Cc1c(N2CCCCCC2)nc(N)c2c(N)nc3c(c12)CC(=O)N3c1ccc(F)cc1` [TCMDC-123902], the “% Inhibition” value is recorded as 44.67%.

In the case of `C=CCn1c(C)cc(C(=O)COc2ccc(S(=O)(=O)N3CCOCC3)cc2[N+](=O)[O-])c1C` [TCMDC-124326], the “% Inhibition” value is 33.1%. As to `CC(C)CNC(=O)c1cncc(-c2ccc(CN(C)C3CCN(C)CC3)cc2)c1` [TCMDC-134235], the “% Inhibition” value is 31.51%.

Take `CO/C(=C\C=C\c1cc2cc(Cl)c(Cl)cc2[nH]1)C(=O)NCCCN1CCC(c2ccccc2)CC1` [TCMDC-139272]: the “% Inhibition” value worked out at 8.329%. For `CC(=NNC(=S)Nc1ccccc1Cl)c1ccccn1` [TCMDC-124278], the “% Inhibition” value stood at 2.359%. For `O=C(Nc1cccc([N+](=O)[O-])c1)N(Cc1ccc(Cl)c(Cl)c1)C1CCNCC1` [TCMDC-141400], the “% Inhibition” value is on record as 39.3%.

Turning to `Cc1cc(N[C@@H](Cc2ccccc2)C(=O)NCc2cccc(F)c2)nc(NCCc2cccnc2)n1` [TCMDC-134817], the “% Inhibition” value is recorded as 63.38%.

`CN1CCN(c2cc(-c3ccncc3)nc(-c3cccnc3)n2)CC1` [TCMDC-125596]: the “% Inhibition” value is 38.53%.

As to `CN1CCN(CCCN(Cc2csc(-c3ccc(CNCc4ccccc4)cc3)n2)C(=O)Nc2ccc3ccccc3c2)CC1` [TCMDC-141642], the “% Inhibition” value is 43.35%. As to `Cc1cccc2nc(-c3ccc(-c4ccc(CNCc5ccc(CN)cc5)cc4)s3)[nH]c12` [TCMDC-132809], the “% Inhibition” value came to 97.61%.

As to `CC(C)(C)SC1SC(SC(C)(C)C)C(OC(=O)c2ccccc2)C(OC(=O)c2ccccc2)C1OC(=O)c1ccccc1` (stereo not drawn) [TCMDC-131948], the “% Inhibition” value was -26.61%.

In the case of `CC(C)(C)c1ccc(O)c(CNC2CCCCC2)c1` [TCMDC-125856], the “% Inhibition” value was 17.68%. For the molecule `Clc1ccc2c(N3CCCNCC3)ccnc2c1` [TCMDC-124813], the “% Inhibition” value is recorded as -27.2%. For `CCc1ccc(C2CCN(CCCCNC(=O)c3ccc(-c4ccc(C#N)cc4)cc3)CC2)c(OCCO)c1` [TCMDC-138765] the value was -6.555%; for `CCN(CC)CCCN(C(=O)Nc1cc(F)cc(F)c1)c1nc(-c2ccc(F)cc2)cs1` [TCMDC-136665], -54.99%; for `COc1ccc(-c2ccc(NC(=O)c3cccc(F)c3)cc2)cc1CN1CCCN(C)CC1` [TCMDC-132528], 79.48%. For `CN(C)CCN(C)Cc1cccc(-c2ccc3c(Nc4cc(O)c(Cl)cc4F)ccnc3c2)c1` [TCMDC-138432], the “% Inhibition” value is 25.38%.

With `O=C(/C=C/c1ccc(Cl)c(Cl)c1)NCCCCCN1CCC(c2cn[nH]c2-c2ccccc2)CC1` [TCMDC-139493], the “% Inhibition” value is recorded as -12.94%.

With `CC(C)[C@H](NC(=O)c1ccc(O)c(-c2ccc(Cl)c(Cl)c2)c1)C(=O)NCCN1CCOCC1` [TCMDC-140850], the “% Inhibition” value is given as -3.222%. For `CCN(CC)CCN(Cc1ccc(-c2ccc(C(F)(F)F)s2)cc1)C(=O)Cn1c(CCc2cccc(F)c2F)nc(=O)c2ccccc21` [TCMDC-141262] the value was 57%; for `Cc1cccc2nc(-c3ccc(-c4ccc(CN5CCN(c6ccncc6)CC5)cc4)s3)[nH]c12.O=C(O)C(F)(F)F` [TCMDC-132912], 36.62%.

Source of the values: PMC4552634, “A New Set of Chemical Starting Points with Plasmodium falciparum Transmission-Blocking Potential for Antimalarial Drug Discovery” (PLoS ONE, 2015).
